Structures are written as SMILES. Hit rate of the full screen: of about 52,000 compounds, about 4,300 (8.3%) were called active. The sample as a whole holds a higher share of actives than the screen did. Unmarked numbers belong to inactive results. Rule as the data show it: active = survival mostly below about 52% (no sharp cut-off); inactive = mostly above about 56%.

In this assay the test system is DeltatarO mutant. Kind of assay: S. aureus survival, RN4220 and DeltatarO strains – OD600, teichoic acid synthesis inhibitors, primary screen (AID 463173). The conditions noted are these: S. aureus RN4220 wild type/DeltatarO growth, OD600, 18 h, hits give low values, screened at 18.75 µg/mL (by protocol).
As for `COc1ccc(CCNc2nc(SCc3cccc(F)c3)nc3ccccc23)cc1OC`, the survival was 85%.

On to `COC(=O)C1(C(C)C)NC(c2ccccc2OC)C2C(=O)N(C)C(=O)C21` (stereo not given), for which the survival was 84%. On to `O=C(CSc1nnc2ccc3ccccc3n12)Nc1ccccc1Cl`, for which the survival is 76%.

On to `CCOC(=O)c1c(NC(=O)c2cc(-c3ccc(Cl)cc3)on2)sc(C)c1C`, for which the survival is 68%. As to `COc1ccc(NS(=O)(=O)c2ccc3nc(-c4ccccc4)[nH]c3c2)cc1`, the survival is 72%. To `CCCSc1nc(=O)c2c(n1C)NC(=O)CC2c1cccc(F)c1F` (stereo not given) belongs 54% (active); to `COc1ccccc1CNC(=O)c1ccc2c(c1)CCN2S(=O)(=O)c1ccccc1`, 43% (active).

Turning to `COc1cccc(N2CCN(C(=O)c3cc4c(s3)-c3ccccc3OC4)CC2)c1`, the survival was 98%. To `CCOc1ccc(NC(=O)c2cc(=O)c3cc(CC)ccc3o2)cc1` belongs 57%; to `CC(=O)Nc1ccc(NC(=O)c2ccc3c(c2)CCN3S(=O)(=O)c2ccc(C)cc2)cc1`, 62%; to `COc1cccc(Cn2c(SCC(=O)N3CCN(c4ccc(F)cc4)CC3)nc3ccccc32)c1`, 66%. As for `CC(C)NC(=O)CN1CCN(c2ccc(F)cc2)CC1`, the survival is 87%.

On to `Cc1cn2c(=O)cc(COC(=O)c3cccc(NC(=O)COc4ccccc4C)c3)nc2s1`, for which the survival was 85%.

Regarding `CSc1nnc(COc2ccc(Br)cc2)n1Cc1ccccc1`, the survival is 97%. To `CCc1ccc(CNC(=O)c2ccc(-c3nc(CSc4ccc(C)cc4)c(C)o3)cc2)cc1` belongs 67%; to `COc1ccccc1CNC(=O)CN1C(=O)COc2ccc(S(=O)(=O)N3CCC(C)CC3)cc21`, 76%.

Turning to `Cc1cc(C)c(NC(=O)C(C)n2nc(-c3ccc(C)c(C)c3)ccc2=O)c(C)c1` (stereo not given), the survival is 63%. With `COc1cc(Cl)c(C)cc1NC(=O)CCc1c(C)nc2c3cccnc3nn2c1C`, the survival is 87%. Regarding `COc1ccccc1CNC(=O)CN1C(=O)CCCc2ccccc21`, the survival was 94%. As for `O=C(CSc1nc2c(c(=O)[nH]1)CCC2)Nc1cccc(O)c1`, the survival is 86%.

Take `CCOc1cc(-c2nc(-c3ccc(Br)cc3)no2)cc(OCC)c1OCC`: the survival is 118%. For the compound `CC(=O)Nc1c(C)nn(-c2ccccc2)c1N1CCC(C(=O)NCc2ccc(Cl)cc2)CC1`, the survival was 72%. Regarding `Cc1cccc(CN2C(=O)c3ccccc3S(=O)(=O)c3ccc(C(=O)OCC4CCCO4)cc32)c1` (stereo not given), the survival was 90%. To `CCN(CC)c1cc(C)c2cc(NC(=O)c3ccc(F)cc3Cl)ccc2n1` belongs 39% (active); to `CCOc1ccc(-n2nc3ccc(NC(=O)c4ccc(-c5cccc(Cl)c5)o4)cc3n2)cc1`, 45% (active); to `Cc1ccc(NC(=O)C(c2ccccc2)N2Cc3ccccc3C2=O)cc1Cl` (stereo not given), 75%.

Turning to `C/C(=N\NC(N)N)C1CCCCCCCCCCC1`, the survival was 0% (active). To `CNC(=O)Cc1nc2ccccc2[nH]1` belongs 87%; to `Cc1ccc(-c2nc3ncccc3o2)cc1NC(=O)COc1ccc(C(C)C)cc1`, 6% (active); to `Cc1cc(C)nc(Nc2ccc(O)cc2)n1`, 91%.

The values are drawn from PubChem BioAssay AID463173 (ICCB-Longwood Screening Facility, Harvard Medical School, 2010).
